Data as given in the supplement of paper PMC9023506.
Counter-ions that a name gives are not always drawn.

What follows are compounds tested on Danio rerio larvae (5 dpf) (assay: activity during first hour (no stimuli), difference vs DMSO (percentage points (treated minus DMSO)); higher = more of the behaviour than the DMSO vehicle control). Details: 10 µM; exposure time: 3 h pre-incubation + 3 h imaging.
Description: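 5-dpf wild-type zebrafish larvae were imaged in 96-well plates. They were treated with 190 Tocris FDA-approved drugs at 10 µM (1 µl/ml DMSO) for 3 h before and 3 h during imaging at 28.5 °C, 48 larvae per drug. Automated image analysis gave % time moving and optomotor responses. Values are drug group mean minus DMSO vehicle mean (n=844), in percentage points, for 10 behaviours.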
`N[C@@H]1C[C@H]1c1ccccc1` [Tranylcypromine hydrochloride] was tested, and the “activity during first hour” value was -14.1.
`COc1ccc(C(CN(C)C)C2(O)CCCCC2)cc1` (configuration not stated) [Venlafaxine hydrochloride] was tested, and the “activity during first hour” value was -22.5.
For `C=C1C[C@@H]2[C@H](CC[C@]3(C)C(=O)CC[C@@H]23)[C@@]2(C)C=CC(=O)C=C12` [Exemestane], the “activity during first hour” value was -19.6.
In the case of `C=CCN1C[C@H](C(=O)N(CCCN(C)C)C(=O)NCC)C[C@@H]2c3cccc4[nH]cc(c34)C[C@H]21` [Cabergoline], the “activity during first hour” value is reported as -9.57.
For `COc1cc2c(cc1OC)C1CC(=O)C(CC(C)C)CN1CC2` (configuration not stated) [Tetrabenazine], the “activity during first hour” value was 3.91.
With `Cc1cccc([C@H](C)c2c[nH]cn2)c1C` [Dexmedetomidine hydrochloride] the “activity during first hour” value was -27.8.
`CC(O)(CS(=O)(=O)c1ccc(F)cc1)C(=O)Nc1ccc(C#N)c(C(F)(F)F)c1` (configuration not stated) [Bicalutamide] was tested, and the “activity during first hour” value was 4.47.
With `CN1C[C@H](C(=O)N[C@]2(C)O[C@@]3(O)[C@@H]4CCCN4C(=O)[C@H](Cc4ccccc4)N3C2=O)C[C@@H]2c3cccc4[nH]cc(c34)C[C@H]21` [Dihydroergotamine mesylate] the “activity during first hour” value was 4.7.
`CCN(C)C(=O)Oc1cccc([C@H](C)N(C)C)c1` [Rivastigmine tartrate] was tested, and the “activity during first hour” value was 6.97.
In the case of `CC(C)C[C@H]1C(=O)N2CCC[C@H]2[C@]2(O)O[C@](NC(=O)[C@@H]3C=C4c5cccc6[nH]c(Br)c(c56)C[C@H]4N(C)C3)(C(C)C)C(=O)N12` [Bromocriptine mesylate], the “activity during first hour” value is reported as 15.2.
In the case of `O=c1[nH]c2ccccc2n1C1CCN(CCCC(c2ccc(F)cc2)c2ccc(F)cc2)CC1` [Pimozide], the “activity during first hour” value is reported as -12.5.
In the case of `CC[C@@H](C(N)=O)N1CCCC1=O` [Levetiracetam], the “activity during first hour” value is reported as 7.99.
